Outcome and AC50 data for 9 molecules are collected here from PubChem BioAssay (EPA / NIEHS).

Read-out in assay [1]: Urokinase-type plasminogen activator receptor (uPAR), PLAUR (gene 5329)
The assay is described as follows: BSK_BE3C_uPAR: BioMAP Diversity Plus: BE3C Assay for Urokinase-type plasminogen activator receptor (uPAR) Biomarker Activity (AID 2283039).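 For Outcome: uPAR protein level measured by ELISA on the cells; cells exposed to compound for one day before measurement.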 As to conditions: primary human bronchial epithelial cells; actives raise or lower the signal. Summed up: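 Steps: dose human primary bronchial epithelial cells, incubate 24 h, measure uPAR by ELISA, then fit gain- or loss-of-signal response bidirectionally relative to DMSO.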

Read-out in assay [2]: Interleukin-6 (IL6), IL6 (gene 3569)
The assay is described as follows: BSK_CASM3C_IL6: BioMAP Diversity Plus: CASM3C Assay for Interleukin-6 (IL6) Biomarker Activity for (AID 2283040). The following applies: primary human coronary artery smooth muscle cells; actives raise or lower the signal.

Read-out in assay [3]: Tissue plasminogen activator (tPA), PLAT (gene 5327)
The assay is described as follows: BSK_BE3C_tPA: BioMAP Diversity Plus: BE3C Assay for Tissue plasminogen activator (tPA) Biomarker Activity (AID 2283041).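 For Outcome: tPA level quantified by ELISA one day after compound addition.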 The following applies: primary human bronchial epithelial cells; actives raise or lower the signal. An outline of the steps:
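Gain- or loss-of-signal in tPA, measured by ELISA, derived by bidirectional fitting against DMSO. Cells: human primary bronchial epithelial; read at 24 h after chemical dosing.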

Read-out in assay [4]: Interleukin-8 (IL8), CXCL8 (gene 3576)
The assay is described as follows: BSK_CASM3C_IL8: BioMAP Diversity Plus: CASM3C Assay for Interleukin-8 (IL8) Biomarker Activity (AID 2283042).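 Note: IL-8 protein level quantified by ELISA.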 The following applies: primary human coronary artery smooth muscle cells; actives raise or lower the signal.

Read-out in assay [5]: Human Leukocyte Antigen - DR isotype (HLADR), HLA-DRA (gene 3122)
The assay is described as follows: BSK_CASM3C_HLADR: BioMAP Diversity Plus: CASM3C Assay for Human Leukocyte Antigen - DR isotype (HLADR) Biomarker Activity (AID 2283043).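 Note: cell-surface HLA-DR protein level quantified by ELISA.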 As to conditions: primary human coronary artery smooth muscle cells; actives raise or lower the signal.

Read-out in assay [6]: Macrophage colony-stimulating factor (MCSF), CSF1 (gene 1435)
The assay is described as follows: BSK_CASM3C_MCSF: BioMAP Diversity Plus: CASM3C Assay for Macrophage colony-stimulating factor (MCSF) Biomarker Activity (AID 2283044).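 Note: M-CSF protein amount quantified by ELISA after 24 h exposure.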 As to conditions: primary human coronary artery smooth muscle cells; actives raise or lower the signal.

Read-out in assay [7]: Low-density lipoprotein receptor (LDLR), LDLR (gene 3949)
The assay is described as follows: BSK_CASM3C_LDLR: BioMAP Diversity Plus: CASM3C Assay for Low-density lipoprotein receptor (LDLR) Biomarker Activity (AID 2283045).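 Note: LDLR protein level on the cell surface quantified by ELISA.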 As to conditions: primary human coronary artery smooth muscle cells; actives raise or lower the signal.

Read-out in assay [8]: Monocyte Chemoattractant Protein-1 (MCP1), CCL2 (gene 6347)
The assay is described as follows: BSK_CASM3C_MCP1: BioMAP Diversity Plus: CASM3C Assay for Monocyte Chemoattractant Protein-1 (MCP1) Biomarker Activity (AID 2283046).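 Note: MCP-1 level quantified by ELISA 24 h after dosing.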 As to conditions: primary human coronary artery smooth muscle cells; actives raise or lower the signal.

The nature of assay [9]: BSK_CASM3C_Proliferation: Cell Proliferation Assessment in the BioMAP Diversity Plus: CASM3C Assay (AID 2283047).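 Note: sulforhodamine B total protein stain as relative cell number at 560 nm; sub-confluent cells exposed 48 h before staining; fitted both ways against DMSO so gain or loss of cell number.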 As to conditions: primary human coronary artery smooth muscle cells.
Read-out in assay [10]: Monokine induced gamma interferon (MIG), CXCL9 (gene 4283)
The assay is described as follows: BSK_CASM3C_MIG: BioMAP Diversity Plus: CASM3C Assay for Monokine induced gamma interferon (MIG) Biomarker Activity (AID 2283048).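 Note: MIG protein level measured by ELISA.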 The following applies: primary human coronary artery smooth muscle cells; actives raise or lower the signal.

Read-out in assay [11]: serum amyloid A (SAA), SAA1 (gene 6288)
The assay is described as follows: BSK_CASM3C_SAA: BioMAP Diversity Plus: CASM3C Assay for serum amyloid A (SAA) Biomarker Activity (AID 2283049).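 Note: SAA protein level quantified by ELISA.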 The following applies: primary human coronary artery smooth muscle cells; actives raise or lower the signal.

Assay [12] in a line: BSK_CASM3C_SRB: Viability Assessment in the BioMAP Diversity Plus: CASM3C Assay (AID 2283050).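 Note: total protein by SRB staining as cytotoxicity measure in parallel cultures; cells exposed to compound for 24 h.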 The following applies: primary human coronary artery smooth muscle cells.
Read-out in assay [13]: Thrombomodulin, THBD (gene 7056)
The assay is described as follows: BSK_CASM3C_Thrombomodulin: BioMAP Diversity Plus: CASM3C Assay for Thrombomodulin Biomarker Activity (AID 2283051).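 Note: thrombomodulin protein level measured by ELISA 24 h after dosing.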 As to conditions: primary human coronary artery smooth muscle cells; actives raise or lower the signal.

Read-out in assay [14]: Tissue Factor, F3 (gene 2152)
The assay is described as follows: BSK_CASM3C_TissueFactor: BioMAP Diversity Plus: CASM3C Assay for Tissue Factor Biomarker Activity (AID 2283052).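 Note: cell surface tissue factor protein level read by ELISA.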 As to conditions: primary human coronary artery smooth muscle cells; actives raise or lower the signal.

Read-out in assay [15]: Interferon-gamma inducible Protein 10 (IP10), CXCL10 (gene 3627)
The assay is described as follows: BSK_hDFCGF_IP10: BioMAP Diversity Plus: hDFCGF Assay for Interferon-gamma inducible Protein 10 (IP10) Biomarker Activity (AID 2283053). The following applies: primary human foreskin fibroblasts; actives raise or lower the signal. An outline of the steps:
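Cells: human dermal foreskin fibroblasts. Exposure: 24 h post-dosing. Detection: IP-10 ELISA, with values expressed against DMSO controls and fitted in both directions.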

Read-out in assay [16]: Urokinase-type plasminogen activator receptor (uPAR), PLAUR (gene 5329)
The assay is described as follows: BSK_CASM3C_uPAR: BioMAP Diversity Plus: CASM3C Assay for Urokinase-type plasminogen activator receptor (uPAR) Biomarker Activity (AID 2283054).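 Note: cell-surface uPAR protein level quantified by ELISA.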 The following applies: primary human coronary artery smooth muscle cells; actives raise or lower the signal.

Read-out in assay [17]: Vascular cell adhesion molecule 1 (VCAM1), VCAM1 (gene 7412)
The assay is described as follows: BSK_CASM3C_VCAM1: BioMAP Diversity Plus: CASM3C Assay for Vascular cell adhesion molecule 1 (VCAM1) Biomarker Activity (AID 2283055).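 Note: VCAM-1 protein level quantified by ELISA on the cells.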 The following applies: primary human coronary artery smooth muscle cells; actives raise or lower the signal.

Read-out in assay [18]: Collagen III, COL3A1 (gene 1281)
The assay is described as follows: BSK_hDFCGF_CollagenIII: BioMAP Diversity Plus: hDFCGF Assay for Collagen III Biomarker Activity (AID 2283056). The following applies: primary human foreskin fibroblasts; actives raise or lower the signal. An outline of the steps: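 hDFCGF primary human dermal fibroblasts; 24 h chemical exposure; collagen III by ELISA; bidirectional curve fit vs DMSO baseline (gain or loss of signal).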

Read-out in assay [19]: Epidermal growth factor receptor (EGFR), EGFR (gene 1956)
The assay is described as follows: BSK_hDFCGF_EGFR: BioMAP Diversity Plus: hDFCGF Assay for Epidermal growth factor receptor (EGFR) Biomarker Activity (AID 2283057). The following applies: primary human foreskin fibroblasts; actives raise or lower the signal. Summed up: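 Dosing human primary skin fibroblasts, then measuring surface EGFR by ELISA at 24 h, gives the endpoint; gains and losses relative to DMSO were fitted in both directions.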

Read-out in assay [20]: Interleukin-8 (IL8), CXCL8 (gene 3576)
The assay is described as follows: BSK_hDFCGF_IL8: BioMAP Diversity Plus: hDFCGF Assay for Interleukin-8 (IL8) Biomarker Activity (AID 2283058). The following applies: primary human foreskin fibroblasts; actives raise or lower the signal. An outline of the steps: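 ELISA read-out of IL-8 from primary human foreskin fibroblast cultures taken 24 h after dosing; values are bidirectional fits relative to DMSO vehicle.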

Calls of active or inactive are those of the source. Rule for the calls: active = hit-call score of the fitted dose curve at least 0.9, where 1 is the maximum; inactive = score below 0.9.

For `C=CC1(C)OC(=O)N(c2cc(Cl)cc(Cl)c2)C1=O` (stereo not given), the result in assay [1], in assay [2], in assay [3], in assay [4], in [5] and in assay [6] was inactive. In addition, the outcome in assay [7], in assay [8], in assay [9], in assay [10], in assay [11] and in assay [12] was inactive. For the same molecule, the result in assay [13], in assay [14], in assay [15], in assay [16], in assay [17] and in assay [18] was inactive. Besides, the outcome in assay [19] and in [20] was inactive.

The term AC50 denotes the concentration at which the activity in the assay is half-maximal. In the case of `O=C(Nc1ccccc1)Nc1ccnc(Cl)c1`, the AC50 is 0.807 µM (active) in assay [1], 13 µM (active) in [4], 28.6 µM (active) in assay [9] and 0.148 µM (active) in assay [19]. The outcome in [2], in assay [3], in [5], in assay [6], in assay [7] and in assay [8] was inactive. Moreover, the outcome in assay [10], in assay [11], in assay [12], in assay [13], in assay [14] and in assay [15] was inactive. Further, the outcome in assay [16], in [17], in assay [18] and in [20] was inactive.

Take `N#CC(CCc1ccc(Cl)cc1)(Cn1cncn1)c1ccccc1` (stereo not given): the outcome in [1], in assay [2], in [3], in assay [4], in assay [5] and in assay [6] was inactive. The outcome in assay [7], in assay [8], in assay [9], in assay [10], in [11] and in [12] was inactive. Moreover, the result in assay [13], in [14], in assay [15], in assay [16], in [17] and in assay [18] was inactive. Besides, the outcome in assay [19] and in assay [20] was inactive.

As to `CCON=C(CC)C1=C(O)CC(c2c(C)cc(C)cc2C)CC1=O` (stereo not given), the outcome in [1], in [2], in assay [3], in assay [4], in assay [5] and in assay [6] was inactive. The result in assay [7], in [8], in [9], in assay [10], in assay [11] and in assay [12] was inactive. In addition, the outcome in assay [13], in assay [14], in [15], in assay [16], in assay [17] and in assay [18] was inactive. Moreover, the outcome in assay [19] and in assay [20] was inactive.

`Cc1c(F)c(F)c(COC(=O)C2C(/C=C(\Cl)C(F)(F)F)C2(C)C)c(F)c1F` (stereo not given): the outcome in [1], in [2], in assay [3], in assay [4], in assay [5] and in assay [6] was inactive. Moreover, the outcome in assay [7], in [8], in [9], in [10], in assay [11] and in assay [12] was inactive. Moreover, the outcome in assay [14], in assay [15], in assay [16], in assay [17], in assay [18] and in [19] was inactive. Moreover, the outcome in [20] was inactive. Further, the AC50 in [13] was 14 µM (active).

For `CC1COC(Cn2cncn2)(c2ccc(Oc3ccc(Cl)cc3)cc2Cl)O1` (stereo not given), the AC50 in assay [1] is 30.3 µM (active); in assay [3], 27.4 µM (active); in assay [9], 27.8 µM (active); in assay [13] it was 16.1 µM (active); in assay [15], 37.9 µM (active); in assay [18], 28.1 µM (active). Besides, the AC50 in assay [19] was 8.04 µM (active); in [20], 34.5 µM (active). The outcome in assay [2], in assay [4], in assay [5], in assay [6], in assay [7] and in assay [8] was inactive. In addition, the outcome in assay [10], in assay [11], in assay [12], in assay [14], in assay [16] and in assay [17] was inactive.

Consider `CCOC(=O)CC(SP(=S)(OC)OC)C(=O)OCC` (stereo not given), for which the result in [1], in [2], in assay [3], in [4], in assay [5] and in [6] was inactive. The result in assay [7], in assay [8], in assay [9], in assay [10], in assay [11] and in assay [12] was inactive. In addition, the result in assay [13], in assay [14], in assay [15], in assay [16], in [17] and in assay [18] was inactive. For the same molecule, the result in assay [19] and in [20] was inactive.

Take `COP(=S)(OC)Oc1nc(Cl)c(Cl)cc1Cl`: the result in assay [1], in assay [2], in assay [3], in [4], in [5] and in [6] was inactive. Moreover, the outcome in [7], in assay [8], in [10], in assay [11], in assay [12] and in assay [14] was inactive. For the same molecule, the outcome in [16], in assay [17], in [19] and in [20] was inactive. Further, the AC50 is 32.1 µM (active) in assay [9], 16.1 µM (active) in assay [13], 25.4 µM (active) in [15] and 20 µM (active) in assay [18].

With `CCCC1COC(Cn2cncn2)(c2ccc(Cl)cc2Cl)O1` (stereo not given), the outcome in assay [1], in assay [2], in [3], in assay [4], in [5] and in [6] was inactive. Besides, the result in assay [7], in assay [8], in [9], in assay [10], in assay [11] and in assay [12] was inactive. For the same molecule, the result in assay [14], in assay [15], in [16], in assay [17], in [18] and in assay [19] was inactive. Also, in assay [20], the outcome was inactive. Further, the AC50 in [13] is 7.5 µM (active).
